How the values were obtained:
Experiment in all cases: log2 ratio of Biotin-Ahx-Ub-VS probe labelling (fragment/DMSO); higher = less target engagement (more negative = stronger competition), active = hit call of the paper (q ≤ 0.05, log2 ratio ≤ -1)
Conditions in all cases: compound concentration: 200 uM; treatment time: 3 h
USP42 = molecular target: T1, USP42 (UniProt Q9H9J4)
T1 sequence (whole entry): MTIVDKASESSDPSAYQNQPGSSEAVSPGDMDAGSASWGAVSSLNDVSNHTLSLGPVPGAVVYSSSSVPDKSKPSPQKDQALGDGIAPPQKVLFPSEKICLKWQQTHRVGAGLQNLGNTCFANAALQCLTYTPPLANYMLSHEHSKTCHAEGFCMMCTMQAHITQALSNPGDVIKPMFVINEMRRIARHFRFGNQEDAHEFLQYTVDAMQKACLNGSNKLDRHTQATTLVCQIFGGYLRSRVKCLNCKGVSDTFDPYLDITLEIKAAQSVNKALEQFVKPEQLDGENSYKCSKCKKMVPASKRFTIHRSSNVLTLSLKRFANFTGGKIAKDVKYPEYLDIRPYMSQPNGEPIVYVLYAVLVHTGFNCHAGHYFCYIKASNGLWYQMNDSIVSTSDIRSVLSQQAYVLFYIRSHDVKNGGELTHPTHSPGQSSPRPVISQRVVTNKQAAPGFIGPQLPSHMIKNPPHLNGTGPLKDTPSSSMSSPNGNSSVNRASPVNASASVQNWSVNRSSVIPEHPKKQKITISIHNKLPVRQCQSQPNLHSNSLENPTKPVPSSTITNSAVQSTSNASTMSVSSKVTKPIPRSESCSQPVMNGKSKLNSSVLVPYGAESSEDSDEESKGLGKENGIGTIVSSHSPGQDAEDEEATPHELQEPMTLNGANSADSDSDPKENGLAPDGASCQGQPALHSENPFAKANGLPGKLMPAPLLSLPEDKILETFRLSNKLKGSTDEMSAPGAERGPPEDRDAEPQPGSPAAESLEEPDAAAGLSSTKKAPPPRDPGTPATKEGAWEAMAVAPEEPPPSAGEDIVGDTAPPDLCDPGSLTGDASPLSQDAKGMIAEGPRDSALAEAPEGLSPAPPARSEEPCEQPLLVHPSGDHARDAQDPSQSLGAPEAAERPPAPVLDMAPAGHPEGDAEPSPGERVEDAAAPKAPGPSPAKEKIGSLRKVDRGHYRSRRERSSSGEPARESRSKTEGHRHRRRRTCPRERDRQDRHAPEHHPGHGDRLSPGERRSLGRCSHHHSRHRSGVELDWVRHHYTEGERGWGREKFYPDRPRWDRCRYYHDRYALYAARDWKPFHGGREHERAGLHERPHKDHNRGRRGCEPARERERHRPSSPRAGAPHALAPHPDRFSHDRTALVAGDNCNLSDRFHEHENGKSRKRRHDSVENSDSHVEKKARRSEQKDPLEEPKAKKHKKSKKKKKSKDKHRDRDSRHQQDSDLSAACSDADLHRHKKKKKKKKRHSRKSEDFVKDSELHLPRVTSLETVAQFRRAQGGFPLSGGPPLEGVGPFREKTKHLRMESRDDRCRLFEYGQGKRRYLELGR
Outline: (§1)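 HEK293T lysate (495 µg per sample, in Tris/CHAPS/IGEPAL buffer with protease inhibitors) was treated in triplicate with fragment at 200 µM or with DMSO for 3 h. It was then treated with Biotin-Ahx-Ub-VS (0.5 µM final) for 1 h. Labelled DUBs were NeutrAvidin-enriched, digested with LysC and trypsin, and run by diaPASEF LC-MS/MS. Spectronaut label-free quantities were global-median-normalised. Values are average log2 ratios fragment/DMSO by unpaired t-test, using proteins with ≥2 unique peptides.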

USP46 = USP46 (UniProt P62068)
Chain of USP46 (P62068 whole entry): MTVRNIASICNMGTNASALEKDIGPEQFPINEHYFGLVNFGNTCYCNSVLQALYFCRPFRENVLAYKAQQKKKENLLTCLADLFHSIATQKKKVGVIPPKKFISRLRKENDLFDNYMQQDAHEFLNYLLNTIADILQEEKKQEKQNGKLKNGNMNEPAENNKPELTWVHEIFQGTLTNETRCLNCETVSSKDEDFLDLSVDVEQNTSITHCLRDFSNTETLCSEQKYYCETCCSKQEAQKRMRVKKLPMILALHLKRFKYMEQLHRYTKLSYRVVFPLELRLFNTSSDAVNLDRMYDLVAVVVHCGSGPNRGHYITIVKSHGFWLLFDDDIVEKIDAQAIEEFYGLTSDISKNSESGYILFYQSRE
Outline: as §1

USP47 = molecular target: T2, USP47 (UniProt Q96K76)
T2 sequence (whole entry): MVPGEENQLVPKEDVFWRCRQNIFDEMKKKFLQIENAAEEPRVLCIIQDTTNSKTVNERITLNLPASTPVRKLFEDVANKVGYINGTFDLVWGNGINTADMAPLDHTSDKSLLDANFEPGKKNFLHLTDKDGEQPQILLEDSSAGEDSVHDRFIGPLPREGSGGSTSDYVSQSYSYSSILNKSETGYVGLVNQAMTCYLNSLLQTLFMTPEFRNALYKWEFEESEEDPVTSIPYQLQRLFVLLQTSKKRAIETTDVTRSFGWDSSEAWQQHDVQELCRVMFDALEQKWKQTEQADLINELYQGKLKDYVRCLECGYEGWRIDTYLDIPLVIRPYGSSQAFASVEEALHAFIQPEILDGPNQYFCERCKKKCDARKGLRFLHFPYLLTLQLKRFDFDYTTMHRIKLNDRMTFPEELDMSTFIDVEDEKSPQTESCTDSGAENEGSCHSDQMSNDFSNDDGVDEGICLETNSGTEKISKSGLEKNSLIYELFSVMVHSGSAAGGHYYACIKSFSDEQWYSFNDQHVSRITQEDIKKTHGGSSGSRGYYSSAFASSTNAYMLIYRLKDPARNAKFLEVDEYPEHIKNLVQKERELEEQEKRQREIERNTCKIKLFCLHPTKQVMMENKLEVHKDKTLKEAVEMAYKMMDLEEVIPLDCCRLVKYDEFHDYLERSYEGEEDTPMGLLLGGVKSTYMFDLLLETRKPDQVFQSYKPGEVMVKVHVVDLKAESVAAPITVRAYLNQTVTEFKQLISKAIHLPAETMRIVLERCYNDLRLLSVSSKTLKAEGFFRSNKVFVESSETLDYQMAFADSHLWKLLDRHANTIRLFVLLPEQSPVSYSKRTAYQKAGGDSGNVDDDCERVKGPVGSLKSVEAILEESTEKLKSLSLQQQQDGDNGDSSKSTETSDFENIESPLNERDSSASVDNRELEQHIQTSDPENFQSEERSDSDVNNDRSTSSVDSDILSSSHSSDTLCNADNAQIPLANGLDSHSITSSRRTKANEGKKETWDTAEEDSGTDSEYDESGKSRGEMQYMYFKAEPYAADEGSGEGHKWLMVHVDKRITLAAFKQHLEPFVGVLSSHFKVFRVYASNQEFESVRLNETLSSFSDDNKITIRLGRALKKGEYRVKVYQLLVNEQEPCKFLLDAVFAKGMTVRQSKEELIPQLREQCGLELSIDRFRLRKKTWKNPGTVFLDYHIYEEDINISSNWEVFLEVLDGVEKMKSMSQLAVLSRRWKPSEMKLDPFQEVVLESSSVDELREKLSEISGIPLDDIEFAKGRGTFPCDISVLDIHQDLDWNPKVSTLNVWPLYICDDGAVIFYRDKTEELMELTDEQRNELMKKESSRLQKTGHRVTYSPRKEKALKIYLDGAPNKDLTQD
Outline: as §1

USP48 = molecular target: T3, USP48 (UniProt Q86UV5)
T3 sequence (whole entry): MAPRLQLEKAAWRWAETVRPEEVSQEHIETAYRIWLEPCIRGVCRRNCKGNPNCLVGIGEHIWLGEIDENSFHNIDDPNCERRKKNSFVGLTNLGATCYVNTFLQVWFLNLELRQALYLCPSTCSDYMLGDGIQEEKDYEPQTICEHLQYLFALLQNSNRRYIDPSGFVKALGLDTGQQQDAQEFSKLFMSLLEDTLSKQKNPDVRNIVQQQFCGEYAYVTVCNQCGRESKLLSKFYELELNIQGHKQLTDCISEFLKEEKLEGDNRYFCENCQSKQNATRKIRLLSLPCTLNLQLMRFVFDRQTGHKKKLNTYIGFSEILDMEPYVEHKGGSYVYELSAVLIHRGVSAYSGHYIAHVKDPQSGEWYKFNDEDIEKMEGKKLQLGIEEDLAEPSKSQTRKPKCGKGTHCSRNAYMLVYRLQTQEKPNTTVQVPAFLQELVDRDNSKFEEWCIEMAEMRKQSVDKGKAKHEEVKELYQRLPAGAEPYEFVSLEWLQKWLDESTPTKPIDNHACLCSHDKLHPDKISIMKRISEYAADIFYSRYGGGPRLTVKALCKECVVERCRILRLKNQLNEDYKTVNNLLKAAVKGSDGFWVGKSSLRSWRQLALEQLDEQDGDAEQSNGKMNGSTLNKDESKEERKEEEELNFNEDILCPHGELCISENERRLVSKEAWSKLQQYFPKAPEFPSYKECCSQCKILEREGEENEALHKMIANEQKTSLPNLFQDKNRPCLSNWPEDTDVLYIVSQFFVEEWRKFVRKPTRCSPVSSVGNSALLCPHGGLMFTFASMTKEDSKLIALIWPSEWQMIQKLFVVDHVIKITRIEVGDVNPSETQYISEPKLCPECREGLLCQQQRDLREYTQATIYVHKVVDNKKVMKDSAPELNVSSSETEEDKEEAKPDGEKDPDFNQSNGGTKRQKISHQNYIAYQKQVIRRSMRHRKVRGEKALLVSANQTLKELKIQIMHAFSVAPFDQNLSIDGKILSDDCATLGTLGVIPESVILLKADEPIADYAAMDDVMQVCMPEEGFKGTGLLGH
Outline: as §1

USP5 = molecular target: T4, USP5 (UniProt P45974)
T4 sequence (whole entry): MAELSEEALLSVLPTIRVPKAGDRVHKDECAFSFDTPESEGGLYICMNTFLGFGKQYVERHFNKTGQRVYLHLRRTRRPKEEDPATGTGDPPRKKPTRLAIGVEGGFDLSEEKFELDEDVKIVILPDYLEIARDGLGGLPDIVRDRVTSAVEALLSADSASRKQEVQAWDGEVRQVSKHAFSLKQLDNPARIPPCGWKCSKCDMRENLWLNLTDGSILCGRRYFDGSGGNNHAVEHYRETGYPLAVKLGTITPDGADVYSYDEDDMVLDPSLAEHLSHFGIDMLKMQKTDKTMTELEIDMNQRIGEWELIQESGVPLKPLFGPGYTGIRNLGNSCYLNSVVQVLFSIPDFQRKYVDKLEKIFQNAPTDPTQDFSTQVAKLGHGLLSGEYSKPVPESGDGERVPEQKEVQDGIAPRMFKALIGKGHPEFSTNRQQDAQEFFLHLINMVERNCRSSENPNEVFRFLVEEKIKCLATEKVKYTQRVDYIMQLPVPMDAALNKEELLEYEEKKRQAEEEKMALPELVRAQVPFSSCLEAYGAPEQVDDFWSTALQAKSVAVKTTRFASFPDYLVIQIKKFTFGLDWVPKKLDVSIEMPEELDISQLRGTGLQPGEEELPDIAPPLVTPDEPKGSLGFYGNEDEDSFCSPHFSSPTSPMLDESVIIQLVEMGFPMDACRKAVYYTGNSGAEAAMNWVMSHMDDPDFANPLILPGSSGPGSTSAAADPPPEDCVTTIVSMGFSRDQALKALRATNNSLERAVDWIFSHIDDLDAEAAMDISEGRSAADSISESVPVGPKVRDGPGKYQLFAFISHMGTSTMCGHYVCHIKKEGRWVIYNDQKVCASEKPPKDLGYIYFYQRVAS
Outline: as §1

USP54 = USP54 (UniProt Q70EL1)
Chain of USP54 (Q70EL1 whole entry): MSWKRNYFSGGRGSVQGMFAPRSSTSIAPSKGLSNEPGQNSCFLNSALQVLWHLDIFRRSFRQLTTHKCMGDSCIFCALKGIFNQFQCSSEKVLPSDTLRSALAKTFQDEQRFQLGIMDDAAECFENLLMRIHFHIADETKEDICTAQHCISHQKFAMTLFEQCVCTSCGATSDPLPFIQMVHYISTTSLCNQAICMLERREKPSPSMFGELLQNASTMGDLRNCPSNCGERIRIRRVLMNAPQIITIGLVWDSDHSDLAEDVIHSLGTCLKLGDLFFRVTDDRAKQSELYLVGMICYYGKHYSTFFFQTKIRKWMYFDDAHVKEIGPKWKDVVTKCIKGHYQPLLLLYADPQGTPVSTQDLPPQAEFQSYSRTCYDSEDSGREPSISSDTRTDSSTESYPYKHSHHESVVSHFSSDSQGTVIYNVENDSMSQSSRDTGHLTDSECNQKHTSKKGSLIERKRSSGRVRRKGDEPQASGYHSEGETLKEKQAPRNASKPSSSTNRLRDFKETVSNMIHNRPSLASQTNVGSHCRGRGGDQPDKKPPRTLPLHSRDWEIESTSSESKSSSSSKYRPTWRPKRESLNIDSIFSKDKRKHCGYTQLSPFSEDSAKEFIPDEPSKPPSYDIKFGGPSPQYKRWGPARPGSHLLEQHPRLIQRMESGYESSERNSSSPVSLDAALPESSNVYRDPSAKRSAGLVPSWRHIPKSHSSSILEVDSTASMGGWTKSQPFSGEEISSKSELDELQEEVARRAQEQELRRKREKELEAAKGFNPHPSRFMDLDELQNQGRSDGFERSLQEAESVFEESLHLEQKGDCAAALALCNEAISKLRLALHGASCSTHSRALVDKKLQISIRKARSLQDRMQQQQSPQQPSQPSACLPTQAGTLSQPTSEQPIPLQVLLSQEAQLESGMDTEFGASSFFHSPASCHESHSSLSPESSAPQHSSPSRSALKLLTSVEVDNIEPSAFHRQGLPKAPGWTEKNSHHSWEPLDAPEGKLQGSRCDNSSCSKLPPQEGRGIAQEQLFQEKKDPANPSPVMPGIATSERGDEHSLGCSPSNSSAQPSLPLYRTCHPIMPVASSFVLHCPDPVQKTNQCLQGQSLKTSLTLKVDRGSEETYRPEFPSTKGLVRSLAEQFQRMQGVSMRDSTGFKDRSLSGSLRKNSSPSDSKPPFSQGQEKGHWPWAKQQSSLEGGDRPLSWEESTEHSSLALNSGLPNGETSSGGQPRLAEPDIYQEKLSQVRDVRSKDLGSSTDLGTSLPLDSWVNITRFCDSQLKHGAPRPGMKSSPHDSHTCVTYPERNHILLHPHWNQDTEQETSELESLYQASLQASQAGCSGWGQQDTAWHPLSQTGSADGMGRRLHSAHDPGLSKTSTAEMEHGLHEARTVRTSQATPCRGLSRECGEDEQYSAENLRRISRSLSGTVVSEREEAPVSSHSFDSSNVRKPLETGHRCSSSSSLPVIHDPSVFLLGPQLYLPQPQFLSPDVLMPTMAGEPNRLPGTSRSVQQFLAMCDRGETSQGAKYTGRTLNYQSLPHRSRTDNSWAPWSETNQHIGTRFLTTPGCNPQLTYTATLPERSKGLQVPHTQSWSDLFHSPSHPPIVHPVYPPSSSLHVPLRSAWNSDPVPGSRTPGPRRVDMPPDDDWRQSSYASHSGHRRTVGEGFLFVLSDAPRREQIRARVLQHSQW
Outline: as §1

USP7 = USP7 (UniProt Q93009)
Outline: as §1

USP8 = molecular target: T5, USP8 (UniProt P40818)
T5 sequence (whole entry): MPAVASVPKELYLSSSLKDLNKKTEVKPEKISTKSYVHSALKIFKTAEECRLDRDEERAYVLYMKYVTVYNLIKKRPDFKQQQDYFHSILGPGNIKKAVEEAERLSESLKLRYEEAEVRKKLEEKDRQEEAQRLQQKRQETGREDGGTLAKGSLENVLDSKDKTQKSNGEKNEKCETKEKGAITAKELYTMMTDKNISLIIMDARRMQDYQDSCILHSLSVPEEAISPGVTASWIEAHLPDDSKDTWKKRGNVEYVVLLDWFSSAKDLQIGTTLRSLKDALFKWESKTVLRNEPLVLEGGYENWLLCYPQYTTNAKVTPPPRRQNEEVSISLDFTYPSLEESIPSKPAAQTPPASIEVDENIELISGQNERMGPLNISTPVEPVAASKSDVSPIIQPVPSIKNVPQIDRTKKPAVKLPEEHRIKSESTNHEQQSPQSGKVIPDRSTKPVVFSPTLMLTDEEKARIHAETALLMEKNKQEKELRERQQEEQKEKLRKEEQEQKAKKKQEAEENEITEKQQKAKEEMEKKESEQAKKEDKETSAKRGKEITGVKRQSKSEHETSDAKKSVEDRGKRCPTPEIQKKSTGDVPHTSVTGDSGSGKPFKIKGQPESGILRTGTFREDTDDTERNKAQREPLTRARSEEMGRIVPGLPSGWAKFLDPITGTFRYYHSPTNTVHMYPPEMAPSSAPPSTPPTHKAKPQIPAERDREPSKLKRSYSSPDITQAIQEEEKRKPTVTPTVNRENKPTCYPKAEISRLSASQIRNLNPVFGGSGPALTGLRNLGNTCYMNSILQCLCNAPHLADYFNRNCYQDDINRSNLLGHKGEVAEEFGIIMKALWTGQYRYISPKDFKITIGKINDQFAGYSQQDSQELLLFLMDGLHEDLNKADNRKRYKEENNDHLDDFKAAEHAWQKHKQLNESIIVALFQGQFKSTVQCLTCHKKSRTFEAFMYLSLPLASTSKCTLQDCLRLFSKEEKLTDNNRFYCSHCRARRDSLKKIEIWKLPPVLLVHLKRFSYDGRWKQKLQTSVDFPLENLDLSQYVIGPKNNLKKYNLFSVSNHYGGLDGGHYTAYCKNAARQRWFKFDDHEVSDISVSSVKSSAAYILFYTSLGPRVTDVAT
Outline: as §1

USP9X = USP9X (UniProt Q93008)
Chain of USP9X (Q93008 whole entry): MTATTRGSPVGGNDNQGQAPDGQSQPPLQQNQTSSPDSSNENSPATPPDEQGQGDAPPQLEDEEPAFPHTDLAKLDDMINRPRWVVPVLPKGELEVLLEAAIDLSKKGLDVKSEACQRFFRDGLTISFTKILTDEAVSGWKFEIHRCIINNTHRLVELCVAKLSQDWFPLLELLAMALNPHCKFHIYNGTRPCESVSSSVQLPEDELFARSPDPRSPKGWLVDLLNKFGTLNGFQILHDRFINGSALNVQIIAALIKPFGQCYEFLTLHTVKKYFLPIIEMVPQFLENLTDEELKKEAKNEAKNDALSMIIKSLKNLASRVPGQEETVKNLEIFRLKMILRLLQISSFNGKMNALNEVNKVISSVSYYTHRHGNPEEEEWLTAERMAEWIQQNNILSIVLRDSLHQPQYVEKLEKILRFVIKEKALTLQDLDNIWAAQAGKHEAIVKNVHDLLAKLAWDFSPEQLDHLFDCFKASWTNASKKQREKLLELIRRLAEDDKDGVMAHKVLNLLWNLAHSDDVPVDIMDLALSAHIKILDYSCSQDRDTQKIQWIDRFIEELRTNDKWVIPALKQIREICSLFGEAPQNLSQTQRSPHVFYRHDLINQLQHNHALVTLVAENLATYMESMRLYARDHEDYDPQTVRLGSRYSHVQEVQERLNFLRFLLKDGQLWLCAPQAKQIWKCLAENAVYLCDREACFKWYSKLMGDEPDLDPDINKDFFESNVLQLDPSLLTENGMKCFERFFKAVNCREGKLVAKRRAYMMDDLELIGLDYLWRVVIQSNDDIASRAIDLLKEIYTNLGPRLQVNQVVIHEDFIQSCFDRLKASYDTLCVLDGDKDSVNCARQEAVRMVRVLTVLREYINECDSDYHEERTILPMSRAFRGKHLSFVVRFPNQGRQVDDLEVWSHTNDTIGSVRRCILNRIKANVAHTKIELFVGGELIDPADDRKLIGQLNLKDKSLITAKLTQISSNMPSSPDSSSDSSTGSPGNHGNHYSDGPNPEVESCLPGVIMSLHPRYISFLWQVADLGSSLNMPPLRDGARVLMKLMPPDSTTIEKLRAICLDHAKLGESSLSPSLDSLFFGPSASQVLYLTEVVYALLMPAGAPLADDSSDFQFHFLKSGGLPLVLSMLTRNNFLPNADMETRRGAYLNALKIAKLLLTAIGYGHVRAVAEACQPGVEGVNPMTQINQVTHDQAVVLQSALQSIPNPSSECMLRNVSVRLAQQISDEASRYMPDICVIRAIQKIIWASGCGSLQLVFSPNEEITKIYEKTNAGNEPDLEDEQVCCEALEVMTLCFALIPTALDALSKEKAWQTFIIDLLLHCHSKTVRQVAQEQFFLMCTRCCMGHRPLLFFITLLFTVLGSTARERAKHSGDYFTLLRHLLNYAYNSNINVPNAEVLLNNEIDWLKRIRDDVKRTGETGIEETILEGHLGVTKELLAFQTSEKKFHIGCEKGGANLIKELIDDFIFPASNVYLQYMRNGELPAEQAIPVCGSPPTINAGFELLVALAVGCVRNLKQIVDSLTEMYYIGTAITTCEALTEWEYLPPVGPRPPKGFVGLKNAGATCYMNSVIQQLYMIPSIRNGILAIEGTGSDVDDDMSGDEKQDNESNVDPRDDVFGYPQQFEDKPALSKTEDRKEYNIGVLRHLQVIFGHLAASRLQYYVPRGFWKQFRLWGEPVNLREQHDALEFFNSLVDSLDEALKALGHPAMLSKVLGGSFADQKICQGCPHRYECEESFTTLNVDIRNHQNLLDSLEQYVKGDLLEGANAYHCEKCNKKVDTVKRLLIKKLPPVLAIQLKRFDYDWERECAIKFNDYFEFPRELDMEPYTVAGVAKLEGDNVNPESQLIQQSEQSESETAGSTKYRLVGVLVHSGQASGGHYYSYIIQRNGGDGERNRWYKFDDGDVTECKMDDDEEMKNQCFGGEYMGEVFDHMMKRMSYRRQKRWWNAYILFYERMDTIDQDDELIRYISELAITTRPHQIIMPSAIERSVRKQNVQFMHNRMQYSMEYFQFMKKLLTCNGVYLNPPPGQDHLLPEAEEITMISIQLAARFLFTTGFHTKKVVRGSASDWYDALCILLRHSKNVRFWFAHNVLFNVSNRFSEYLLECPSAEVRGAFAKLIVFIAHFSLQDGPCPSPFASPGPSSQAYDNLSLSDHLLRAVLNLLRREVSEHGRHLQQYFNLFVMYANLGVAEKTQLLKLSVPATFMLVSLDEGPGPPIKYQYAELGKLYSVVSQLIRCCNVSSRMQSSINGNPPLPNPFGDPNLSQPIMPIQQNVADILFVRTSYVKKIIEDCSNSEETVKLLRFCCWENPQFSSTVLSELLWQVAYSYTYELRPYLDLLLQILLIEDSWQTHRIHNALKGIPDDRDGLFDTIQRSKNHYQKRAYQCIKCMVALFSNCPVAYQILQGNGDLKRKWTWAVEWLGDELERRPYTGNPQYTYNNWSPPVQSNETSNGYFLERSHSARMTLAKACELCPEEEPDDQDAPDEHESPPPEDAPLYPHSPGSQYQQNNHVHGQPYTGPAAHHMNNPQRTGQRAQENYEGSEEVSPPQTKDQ
Outline: as §1

UniProt O00487 = molecular target: UniProt O00487
Chain of UniProt O00487 (O00487 whole entry): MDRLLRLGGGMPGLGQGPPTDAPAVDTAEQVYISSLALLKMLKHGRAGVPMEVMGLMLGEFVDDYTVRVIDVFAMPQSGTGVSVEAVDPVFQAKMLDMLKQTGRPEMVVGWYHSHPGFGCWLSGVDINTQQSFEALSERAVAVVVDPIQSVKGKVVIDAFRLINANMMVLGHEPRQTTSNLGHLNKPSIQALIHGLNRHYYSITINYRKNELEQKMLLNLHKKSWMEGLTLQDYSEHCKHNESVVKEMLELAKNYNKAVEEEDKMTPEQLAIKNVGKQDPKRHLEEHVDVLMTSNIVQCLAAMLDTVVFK
Outline: as §1

Measured: log2 ratio of Biotin-Ahx-Ub-VS probe labelling

C/C(=C\CNC(=O)CCl)c1cnn(C)c1.Cl
inactive: USP42 0.377 | USP46 -0.21 | USP47 -0.51 | USP48 -0.224 | USP5 -0.543 | USP54 -0.0188 | USP7 -0.224 | USP8 0.115 | USP9X -0.138 | UniProt O00487 -0.0232
